# Shown are actives, neighbours in structure and some others; about 2.4% of the full set was active somewhere.
# UHRF1 binding: UHRF1 methylated DNA binding inhibitors, primary screen, counter-screen for MBD2 inhibitor project, biochemical, TR-FRET, human UHRF1, single concentration; actives 0.75% (n = 370,000); E3 ubiquitin-protein ligase UHRF1 (Homo sapiens), Q96T88; AID 687016, 2013; inhibition, % at 4.4 µM; UHRF1 binding to methylated oligo; in the data active = inhibition above about 21%;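 also: UHRF1 SRA domain binding a hemimethylated CpG hairpin DNA probe; 0% = median of test compound wells and 100% = reference inhibitor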
# Target sequence (Q96T88 whole entry, looked up, the tested form may be a part): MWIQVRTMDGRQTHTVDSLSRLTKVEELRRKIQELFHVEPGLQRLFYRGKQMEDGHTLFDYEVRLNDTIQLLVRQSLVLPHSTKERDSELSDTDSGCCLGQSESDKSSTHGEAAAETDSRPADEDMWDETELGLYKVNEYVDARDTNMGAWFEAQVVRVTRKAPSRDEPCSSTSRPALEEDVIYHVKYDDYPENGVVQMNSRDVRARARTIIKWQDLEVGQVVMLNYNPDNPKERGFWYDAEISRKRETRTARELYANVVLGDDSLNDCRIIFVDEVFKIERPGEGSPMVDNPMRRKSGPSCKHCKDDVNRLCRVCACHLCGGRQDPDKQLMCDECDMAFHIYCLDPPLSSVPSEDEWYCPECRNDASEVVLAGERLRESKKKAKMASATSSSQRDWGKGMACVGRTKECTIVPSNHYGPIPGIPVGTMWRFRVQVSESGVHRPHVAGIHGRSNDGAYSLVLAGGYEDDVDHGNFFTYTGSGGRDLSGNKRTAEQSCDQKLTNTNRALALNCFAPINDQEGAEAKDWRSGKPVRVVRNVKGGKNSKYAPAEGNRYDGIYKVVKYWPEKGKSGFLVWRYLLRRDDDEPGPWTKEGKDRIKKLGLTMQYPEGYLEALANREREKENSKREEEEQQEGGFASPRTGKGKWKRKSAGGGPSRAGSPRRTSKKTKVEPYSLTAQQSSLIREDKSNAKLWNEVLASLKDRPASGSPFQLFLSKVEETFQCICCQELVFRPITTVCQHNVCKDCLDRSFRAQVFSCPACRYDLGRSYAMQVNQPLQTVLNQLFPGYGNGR
# LEDGF integ inh: blockers of LEDGF/p75-dependent integrase strand transfer – biochemical, TR-FRET, high throughput, primary screen; HIV-1 integrase (with human LEDGF/p75); TR-FRET IN-LEDGF/p75 DNA integration, Eu/Cy5; inhibition, % at 3.7 µM; actives 0.64% (n = 370,000); AID 743269, 2014;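 active = inhibition above the screen-wide mean plus 3 SD, cut at about 13% in these data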;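 also: signal is the Cy5 over europium emission ratio at 671 and 618 nm; 0% = plate median of compound wells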
# PLC-gamma1 inh: PLC-gamma1 enzyme inhibitors, primary screen, biochemical, fluorescence, purified enzyme. 1-phosphatidylinositol 4,5-bisphosphate phosphodiesterase gamma-1 (Homo sapiens), P19174. fluorogenic substrate. inhibition, % at 12.2 µM. actives 0.84% (n = 370,000). AID 720700, 2013
# MBD2 inh: inhibitors of MBD2 binding to methylated DNA, primary screen, biochemical, TR-FRET, DNA-binding domain, human; Methyl-CpG-binding domain protein 2 (Homo sapiens), Q9UBB5; MBD2 binding to methylated oligonucleotide; inhibition, % at 4.4 µM; actives 0.31% (n = 370,000); AID 686964, 2013; in the data active = inhibition above about 13%
# PLCb3 inh: human PLC-beta3 inhibitors, primary screen, biochemical, fluorescence; Purified PLC-beta3, fluorogenic substrate; inhibition, % at 12.2 µM; actives 0.18% (n = 370,000); AID 720704, 2013; in the data active = inhibition above about 11%;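 also: 0% = median of compound wells on plate and 100% = full blocker control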
# PLCgamma1 ctr: PLC-gamma1 enzyme inhibitors, counter-screen for PLC-beta3 inhibitor project, biochemical, fluorescence. shares compounds with PLC-gamma1 inh. purified PLC-gamma1, fluorogenic substrate. inhibition, % at 12.3 µM. actives 3.1% (n = 3,300). AID 743258, 2014
# PLCbeta3 conf: PLC-beta3 inhibitor confirmation, biochemical, fluorescence, purified enzyme. actives 1% (n = 3,300). shares compounds with PLC-gamma1 inh. fluorogenic substrate fluorescence. inhibition, % at 12.3 µM; in the data active = inhibition above about 11%
# IN multimer act: HIV-1 IN multimer formation enhancers, counter-screen for LEDGF/p75 integration inhibitor project, biochemical, TR-FRET; activation, % at 7.7 µM; shares compounds with LEDGF integ inh; AID 1053131, 2014; actives 17% (n = 2,000); TR-FRET HIV-1 integrase multimerization; in the data active = activation above about 8.9%
# TRFRET interf: TR-FRET optical interference artefacts, confirmation, artefact control for LEDGF/p75-dependent integration inhibitor project, biochemical, HIV-1 IN multimerization; shares compounds with LEDGF integ inh; TR-FRET optical interference counterscreen; inhibition, % at 7.7 µM; 2,000 tested, under 10 active; AID 1053135, 2014;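 active = inhibition above the mean over all tested compounds plus 3 SD, which no compound reached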;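 also: 0% = integrase with antibodies and DMSO and 100% = antibodies without integrase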
# IN-LEDGF confirm: inhibitors of HIV-1 IN-LEDGF/p75 DNA integration, confirmation, biochemical, TR-FRET | TR-FRET LEDGF/p75-dependent HIV-1 integration | inhibition, % at 3.7 µM | AID 1053136, 2014 | shares compounds with LEDGF integ inh | actives 36% (n = 2,000); in the data active = inhibition above about 14%
# * = called active by the depositor; / = not tested or not shown. Rule as the data show it, unless noted: active = inhibition above about 9.5%; inactive = the rest.
SMILES,UHRF1 binding,LEDGF integ inh,PLC-gamma1 inh,MBD2 inh,PLCb3 inh,PLCgamma1 ctr,PLCbeta3 conf,IN multimer act,TRFRET interf,IN-LEDGF confirm
O=C(NN=C(c1ccccc1)c1ccccn1)c1ccccc1,8,21*,9.7*,-3,0,0,1,-1,2,-1
C#CCOCCOCCOCCNc1nc(N2CCN(C(=O)[C@H](CO)n3cc([C@@H](N)C(C)C)nn3)CC2)nc(N2CCN(C(=O)[C@H](CCC(=O)O)n3cc([C@@H](N)CCCCN)nn3)CC2)n1,4,4,6,1,0,/,/,/,/,/
CO[C@@H]1CN(C)C(=O)c2cc(NC(=O)NC3CCCCC3)ccc2OC[C@@H](C)N(CC2CCOCC2)C[C@@H]1C,1,0,-3,0,5,/,/,/,/,/
O=C(O)c1ccc(NS(=O)(=O)c2ccc(NC(=O)c3ccccc3Cl)cc2)cc1,-1,-6,0,5,-4,/,/,/,/,/
Cc1c(C(=O)NCCC#N)sc(=O)n1Cc1ccc(C(=O)N(C)C)cc1,-1,32*,2,3,0,/,/,-1,5,-5
CCC1COC(c2cccn2Cc2ccc(Cl)cc2)=N1 (stereo not drawn),1,14*,2,4,-1,/,/,0,0,-1
COc1cc2c(c(OC)c1OC)C1(CCCCC1)CC2NCC=C(C)C (stereo not drawn),-1,-1,-2,-2,-4,/,/,/,/,/
Cn1c(SCc2c(Cl)cccc2Cl)nnc1-c1ccc2nonc2c1,2,-4,-9,2,-21,/,/,/,/,/
Cc1ccc(/C=N/Nc2nncn2N)cc1,11,65*,11*,-2,2,-15,-9,-3,11,4
NC(=O)c1ncn([C@@H]2O[C@H](CNCc3ccccc3OCc3ccc(Cl)cc3Cl)[C@@H](O)[C@H]2O)n1,-4,0,2,-6,2,/,/,/,/,/
Cc1ccccc1NC1=C/C(=N\S(=O)(=O)c2ccc(C(=O)O)cc2)c2ccccc2C1=O,-1,40*,25*,-9,9,20*,4,0,-1,74*
N=c1n(Cc2ccccc2)c2ccccc2n1CC(O)COc1ccc(Cl)cc1Cl (stereo not drawn),1,2,12*,3,5,-2,-3,/,/,/
C=CCN1C(=O)[C@@H](CC(=O)NCc2cccs2)[C@]2(C(=O)OC)CCCCC=C12,3,1,1,3,-4,/,/,/,/,/
COc1ccc(-n2cc(COC(=O)NCCc3c[nH]c4ccccc34)nn2)cc1,3,4,0,-1,-4,/,/,/,/,/
C=CCN1C(=O)[C@@H](CC(=O)NCCCN2CCCC2=O)[C@]2(C(=O)OC)CCCCC=C12,4,5,-1,-1,3,/,/,/,/,/
O=C(/C=C/c1ccco1)Nc1nc(-c2ccccc2)cs1,1,-1,-14,3,-14,/,/,/,/,/
Cc1cc(=O)[nH]c(SCC(=O)NCc2ccco2)n1,8,20*,1,3,-3,/,/,-1,6,21*
Cc1ccc(N(CC(=O)NCc2ccco2)C(=O)CCC(=O)Nc2ccccn2)cc1C,1,2,1,2,6,/,/,/,/,/
O=C(O)c1cccc(-n2cccc2/C=C2/NC(=O)N(c3ccc(Cl)cc3)C2=O)c1,103*,83*,22*,101*,-10,-8,-23,36*,-129,81*
COc1cc([C@@H]2OC[C@@H]3[C@H]2CO[C@@H]3c2ccc3c(c2)OCO3)ccc1O,2,2,3,-2,4,/,/,/,/,/
CS(=O)(=O)N(CC(=O)NCCSc1ccccn1)c1ccc(F)cc1,2,2,3,6,1,/,/,/,/,/
CCOc1cc(/C=C2/C(=O)N(c3ccccc3)N=C2C)ccc1OC(=O)c1ccco1,18,25*,10*,10,3,-4,-3,1,-5,7
Cc1nn(CCC(=O)NNC(=O)Nc2ccccc2F)c(C)c1[N+](=O)[O-],-1,1,1,-3,0,/,/,/,/,/
O=S(=O)(O)c1cc(Cl)cc(N=Nc2ccc(O)cc2O)c1O,19,72*,13*,0,-6,-152,-151,14*,-70,31*
COCCCNC(=O)C1CC(=O)N(CCc2ccc(OC)c(OC)c2)C1 (stereo not drawn),5,0,14*,-4,3,2,0,/,/,/
SMILES,UHRF1 binding,LEDGF integ inh,PLC-gamma1 inh,MBD2 inh,PLCb3 inh,PLCgamma1 ctr,PLCbeta3 conf,IN multimer act,TRFRET interf,IN-LEDGF confirm
Nc1cc(=O)[nH]c(SCC(=O)NC2CCCCCCC2)n1,4,70*,9.6*,8,-3,-10,-1,-5,23,14*
COc1ccc2c(c1)CCCN2C(=O)C1CCCN(S(=O)(=O)c2ccc(Br)s2)C1 (stereo not drawn),3,-1,1,0,-1,/,/,/,/,/
O=C(Cc1nnc(NC(=O)c2ccccc2)s1)N/N=C\c1ccc(O)c(O)c1,2,16*,-8,-2,-19,/,/,35*,-123,50*
C#CCNC(=O)C[C@@H]1C[C@@](CCC(=O)OCC)(C(=O)OCC)C2=CCCCN2C1=O,-2,0,-1,4,1,/,/,/,/,/
CCN(CC)C(=O)C1=C(C)N(CCCN2CCCC2=O)C(=O)C(CC(=O)NCc2ccco2)C1 (stereo not drawn),0,0,4,2,0,/,/,/,/,/
COc1ccc(/C=N/Nc2nnc(C)n2N)cc1OC(C)=O,8,32*,11*,-5,0,-8,-2,1,-3,3
CC(C)[C@@H](CO)N1Cc2nnn(Cc3ccccc3)c2-c2ccccc2S1(=O)=O,1,0,0,-1,2,/,/,/,/,/
Nn1cnnc1N/N=C/c1ccc(F)cc1,6,65*,16*,5,4,-8,-3,-1,2,-6
Nc1cc2c3c(cccc3c1)C(=O)N(CCN1CCCC1)C2=O,-13,2,-149,6,-197,/,/,/,/,/

# Screens from PubChem.
